# In the library only some 2.9% were active in any assay of this set; here they are far more common.
# ADAM10 inh: human ADAM10 inhibitors, primary screen, biochemical, QFRET, HTS | Disintegrin and metalloproteinase domain-containing protein 10 (Homo sapiens), O14672 | recombinant ADAM10, EDANS/DABCYL FRET peptide cleavage, 3 h | inhibition, % at 7 µM | 370,000 compounds, 0.62% hits;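 active = inhibition above a per-campaign cutoff equal to the mean of compounds falling between control-based bounds plus 3 SD, cut at about 20% in these data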;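 also: 0% = DMSO wells while the 100% control is not disclosed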
# Target sequence (O14672 214-748 limits assumed): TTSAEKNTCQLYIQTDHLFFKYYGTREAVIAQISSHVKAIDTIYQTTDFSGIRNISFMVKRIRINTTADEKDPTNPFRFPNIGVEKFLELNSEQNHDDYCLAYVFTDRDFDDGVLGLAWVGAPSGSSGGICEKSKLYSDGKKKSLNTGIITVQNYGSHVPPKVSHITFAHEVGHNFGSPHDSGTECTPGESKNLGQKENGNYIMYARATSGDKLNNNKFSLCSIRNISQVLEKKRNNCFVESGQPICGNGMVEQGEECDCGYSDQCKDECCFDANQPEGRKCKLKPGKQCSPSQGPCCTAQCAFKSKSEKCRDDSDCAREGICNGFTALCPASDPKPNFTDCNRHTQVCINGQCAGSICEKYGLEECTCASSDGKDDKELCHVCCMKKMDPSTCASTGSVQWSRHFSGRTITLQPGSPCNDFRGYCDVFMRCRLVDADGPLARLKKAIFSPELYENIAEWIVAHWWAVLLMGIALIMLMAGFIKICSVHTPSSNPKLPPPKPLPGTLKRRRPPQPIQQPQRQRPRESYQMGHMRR
# ADAM17 inh: ADAM17 inhibitors, primary screen, biochemical, QFRET. Disintegrin and metalloproteinase domain-containing protein 17 (Homo sapiens), P78536. recombinant ADAM17, EDANS/DABCYL FRET peptide cleavage. inhibition, % at 6.95 µM. 370,000 compounds, 0.83% hits. AID 720648, 2013;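 active = inhibition above the mean of compounds lying between control limits plus 3 SD, set per campaign, cut at about 8.5% in these data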;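 also: 0% = DMSO-only wells as the low control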
# PLC-beta3 inh: human PLC-beta3 inhibitors, primary screen, biochemical, fluorescence | inhibition, % at 12.2 µM | AID 720704, 2013 | 1-phosphatidylinositol 4,5-bisphosphate phosphodiesterase beta-3 (Homo sapiens), Q01970 | Purified PLC-beta3, fluorogenic substrate | 370,000 compounds, 0.18% hits; in the data active = inhibition above about 11%;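 also: 0% = median of compound wells on plate and 100% = full blocker control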
# PLCg1 inh: PLC-gamma1 enzyme inhibitors, primary screen, biochemical, fluorescence, purified enzyme; inhibition, % at 12.2 µM; AID 720700, 2013; 1-phosphatidylinositol 4,5-bisphosphate phosphodiesterase gamma-1 (Homo sapiens), P19174; 370,000 compounds, 0.84% hits; fluorogenic substrate; in the data active = inhibition above about 9.5%
# KLK7 zymogen act: proKLK7 zymogen activators, primary screen, biochemical, fluorescence intensity; Kallikrein-7 (Homo sapiens), P49862; purified proKLK7, EDANS-DABCYL substrate fluorescence; 100% is mature enzyme control, 0% vehicle; 370,000 compounds, 0.9% hits; activation, % at 7 µM;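 active = activation above the mean of all tested compounds plus 3 SD, computed per campaign excluding outliers beyond control limits, cut at about 13% in these data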
# ADAM10 confirm: human ADAM10 inhibitors, confirmation, biochemical, QFRET, triplicate; inhibition, % at 6.95 µM; ADAM10 QFRET peptide cleavage, EDANS fluorescence; 2,100 compounds, 1% hits; AID 743208, 2013; shares compounds with ADAM10 inh;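 active = inhibition above about 20% chosen separately for each screening run, limit read from the data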;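 also: 0% = DMSO wells and 100% = marimastat wells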
# ADAM17 counter: ADAM17 inhibitors, counter-screen for ADAM10 exosite inhibitor project, biochemical, QFRET, high throughput; shares compounds with ADAM10 inh; ADAM17 QFRET peptide cleavage, EDANS fluorescence; inhibition, % at 6.95 µM; 2,100 compounds, 0.5% hits; AID 743214, 2013;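 active = mean triplicate inhibition above the solvent-only control wells' mean plus 3 SD, cut at about 12% in these data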;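 also: 0% = DMSO wells and 100% = marimastat wells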
# The depositor's hits bear a star; i = inactive; . = not tested or not shown.
SMILES,ADAM10 inh,ADAM17 inh,PLC-beta3 inh,PLCg1 inh,KLK7 zymogen act,ADAM10 confirm,ADAM17 counter
Cc1cccc(N=Nc2c(C)nn(-c3ccccc3)c2N)c1C,23.1*,5.9,7.0,6.0,0.1,7.1,2.8
CCc1ccc(N=Nc2ccc(O)c3[nH]cnc23)cc1,23.5*,6.8,-10.9,-5.5,0.6,1.8,0.8
CC(=O)c1ccc(NC(=O)COC(=O)C2CCN(S(=O)(=O)c3cccs3)CC2)cc1,84.7*,-0.9,3.2,4.1,0.7,-0.2,0.2
CCOc1ccc(NC(=O)CN(C)C(=O)CSCc2cccc(C)c2)cc1OCC,30.2*,-0.3,3.4,-1.1,0.1,6.2,1.1
CCN(CC)c1ccc(C(=C2C=CC(=[N+](CC)CC)C=C2)c2ccccc2)cc1,-15.5,3.8,3.1,1.6,0.7,.,.
Cc1nn(C)cc1CNC(=O)Nc1ccc(Br)cc1Cl,85.3*,2.4,-2.3,-1.8,0.4,-0.6,-0.2
COC(=O)C1=C(C)N(Cc2cccc(C(F)(F)F)c2)C(=NCc2ccccc2C(F)(F)F)NC1c1cccc(C(F)(F)F)c1 (stereo not drawn),-1.0,-0.8,6.2,5.4,0.1,.,.
Cc1cccc(OCc2n[nH]c(=S)n2C2CCCCC2)c1,20.8*,5.5,1.3,3.5,0.3,-0.4,0.1
CN(c1ccccc1)P(=O)(N(C)c1ccccc1)N(C)c1ccccc1,12.2,3.5,2.8,4.8,-0.8,.,.
Cc1cc(C)c(-c2cc(NC(=O)COC(=O)c3ccc(NC(=O)CC#N)cc3)n(-c3ccccc3)n2)cc1C,-2.6,0.1,-14.0,1.0,-0.5,.,.
O=C(O)c1cc(S(=O)(=O)N2CCCCC2)ccc1N1CCCCC1,-1.4,0.4,-3.8,2.9,1.0,.,.
N#CNC(=Nc1cccc(F)c1)SCc1ccccc1F,22.9*,4.0,5.0,4.2,-0.2,-0.1,-0.1
COc1cccc(C(O)c2nc(-c3ccccc3C)cs2)c1 (stereo not drawn),19.8*,7.7,9.5,4.3,-0.8,1.3,-0.2
COCCN(C[C@@H]1[C@H](c2ccccc2)[C@H](CO)N1c1nc(C)c(C)s1)S(=O)(=O)c1ccccc1[N+](=O)[O-],11.2,4.8,0.8,1.6,0.0,.,.
COCCCN(C(=O)c1cc2c(s1)CCCCC2)c1c(N)n(Cc2ccccc2)c(=O)[nH]c1=O,20.4*,3.2,2.0,0.6,0.4,-0.7,0.0
CC(=O)N(/N=C1\Sc2ccccc2C1=O)c1ccccc1C,76.5*,2.3,-6.3,-5.8,0.1,0.9,0.5
Cc1ccc(-c2nnc(SCC(=O)Nc3ccc4c(c3)OCCO4)n2-c2ccc(C)cc2)cc1,-5.1,5.4,0.1,1.4,-0.2,.,.
COC(=O)C1=C(C)N(Cc2cccc(C(F)(F)F)c2)C(=NCc2ccc3c(c2)OCO3)NC1c1ccccc1 (stereo not drawn),-4.3,-1.2,1.5,1.2,0.6,.,.
CCN(CC)c1ccc(C(=C2C=CC(=[N+](CC)CC)C=C2)c2ccc(N(CC)CC)cc2)cc1,22.9*,6.8,-12.7,0.8,0.7,-0.4,0.5
CCOC(=O)c1c2ccc(OCC(=O)N/N=C/c3ccc(C)cc3)cc2n2ccccc12,-41.2,-13.4,-94.2,-74.8,-3.5,.,.
COc1ccc(N2CCN(C(=S)Nc3ccc(C)cc3C)CC2)cc1,20.5*,4.5,5.7,5.1,0.3,0.4,-0.1
CCOc1ccc(-n2c(SCC(=O)Nc3ccc(S(=O)(=O)Nc4nccs4)cc3)nnc2-c2ccccc2)cc1,7.6,4.9,-3.4,-3.0,-0.2,.,.
Cc1ccc2c(c1)C1CS(=O)(=O)N(CC(C)C)C(=O)N1C2 (stereo not drawn),3.7,-1.3,3.0,0.2,0.4,.,.
O=C(c1ccc(F)cc1)C1CCN(C(=S)Nc2ccccc2Cl)CC1,5.4,-1.4,-8.1,2.6,0.0,.,.
COc1ccccc1NC(=O)C1=C(C)Nc2nc(-c3ccccc3)nn2C1c1ccccn1 (stereo not drawn),66.7*,2.2,0.2,0.1,1.1,1.1,0.5
SMILES,ADAM10 inh,ADAM17 inh,PLC-beta3 inh,PLCg1 inh,KLK7 zymogen act,ADAM10 confirm,ADAM17 counter
COc1cccc(NC(=O)[C@@H](NC(=O)N2CCn3c2nc2ccccc23)C(C)C)c1,20.6*,-1.4,-3.1,4.4,0.2,2.2,-0.2
CSc1ccc(Cn2c(C)c(C(=O)NCc3ccc4c(c3)OCCO4)sc2=O)cc1,20.4*,6.3,1.3,5.8,0.8,5.5,0.9
C/C(CC(=O)Nc1cc(Cl)ccc1Cl)=N\NC(=O)COc1cccc(C)c1,20.0*,2.0,-1.4,4.0,-0.5,2.4,0.3
CC(C)(C(=O)N1CCC1(C)C(=O)NC1Cc2ccccc2C1)c1ccccc1 (stereo not drawn),-6.1,-2.1,-2.7,0.5,-0.3,.,.
Cc1nn(-c2ccccc2)c(C)c1NC(=O)COC(=O)CC(C)c1ccccc1 (stereo not drawn),1.7,0.3,-5.9,-1.3,-0.3,.,.
Cc1cc(Cl)n2c(nc3ccccc32)c1C#N,i,-198.3,-212.9,-152.8,2.3,.,.
CC1(C)CC(=O)c2c(oc3cc(O)c(O)cc23)C1,20.7*,2.2,1.5,1.8,0.0,4.0,1.9
Cc1ccc(SCC(=O)NCc2ccco2)cc1,-7.8,-6.4,-1.4,3.0,-0.4,.,.
COC(=O)C(NC(=O)c1ccc(F)cc1)(Nc1nc(C)cs1)C(F)(F)F (stereo not drawn),2.2,-2.8,1.5,0.6,-0.3,.,.
COc1ccccc1NS(=O)(=O)c1cccc(C(=O)OCc2nc3ccccc3s2)c1,21.1*,7.7,-2.7,7.5,0.3,6.6,1.7
CCOc1ccc(NC(=O)c2ccc(CN3CCc4ccccc4C3)cc2)cc1,20.4*,7.8,1.5,6.1,-0.1,10.8,5.0
COc1cccc(/C(=N/O)C2CC2c2ccc(Cl)cc2)c1 (stereo not drawn),21.8*,7.4,-2.8,1.9,0.5,5.8,0.8
CN(c1ccc(F)cc1)S(=O)(=O)c1ccc(Cl)c(C(=O)Nc2ccncc2)c1,-4.3,-2.5,-7.3,1.5,0.3,.,.
